aSyn 5UTR act – Activators via SNCA 5'UTR binding, MLPCN; alpha-synuclein 5'UTR reporter, activators screen; activity score, % (tested at 7.5 µM), hits read low; 300,000 compounds, 7.1% hits; in the data active = activity score below about -60%
Each line names hits and unclear results; the compound was inactive in the other large screens. Not all results are given here.

O=C(/C=C/c1ccco1)NC1=NCCS1	aSyn 5UTR act -108.2
COc1ccc(-c2noc(CSc3nnc(CCc4ccccc4)n3-c3ccccc3)n2)cc1OC	none
CC1=NN(C(N)=S)C(=O)C1N=Nc1ccc(C)cc1C (stereo unspecified)	aSyn 5UTR act -102.5
O=C(Nc1ccc2ccccc2c1)c1cccc([N+](=O)[O-])c1	aSyn 5UTR act -112.7
CCCN1CCC(=O)N(CCSc2ccc(C)cc2)CC1	aSyn 5UTR act -79
O=C1c2ccccc2NC(c2ccc3c(c2)OCO3)N1O (stereo unspecified)	aSyn 5UTR act -120.5
CCOc1ccc(Nc2oc(-c3ccc(Cl)cc3)nc2C#N)cc1	aSyn 5UTR act -139.4
COc1cc2c(cc1NC(=O)COC(=O)Cn1cnc3ccccc31)oc1ccccc12	aSyn 5UTR act -76
CC(=O)c1c(C)[nH]c(C(=O)Nc2cc(C)cc(C)c2)c1C	aSyn 5UTR act -77.6
O=C(CSCc1ccccn1)Nc1ccccc1	aSyn 5UTR act -70
O=C(COc1ccccc1)Nc1ccc2c(c1)nc1n2CCSC1	aSyn 5UTR act -125
COCC(C)N=C1NN=C(c2c[nH]c3ccccc23)CS1 (stereo unspecified)	aSyn 5UTR act -66
Cc1ccc(/C(N)=N/OC(=O)Cc2ccccc2)cc1	aSyn 5UTR act -130.1
COC(=O)c1cccc(NC(=O)/C=C/c2ccc3c(c2)OCO3)c1	none
O=C(Nc1ccc(O)cc1)c1c(O)c2c([nH]c1=O)CCCC2	aSyn 5UTR act -131.0
COc1ccc(NC(=S)NC(=O)c2ccccc2)cn1	aSyn 5UTR act -138
O=C(N/N=C/c1cccnc1)c1cc(Br)ccc1O	aSyn 5UTR act -124.6
O=C(N/N=C/c1cccnc1)c1ccc2c(c1)OCCO2	aSyn 5UTR act -82
CC(=O)[C@]1(O)Cc2c(O)c3c(c(O)c2[C@@H](O[C@H]2C[C@H](N)[C@H](O)[C@H](C)O2)C1)C(=O)c1ccccc1C3=O	none
CCOc1ccc2c(c1)OC(c1ccc(C)cc1)(C(F)(F)F)NC2=O (stereo unspecified)	none
CC(=O)Nc1ccc(S(=O)(=O)Nc2nc3ccccc3nc2Nc2ccc3ccccc3c2)cc1	aSyn 5UTR act -132.6
Cc1cccc(C(=O)Oc2ccc(/C=N/NC(=O)c3ccccc3O)cc2)c1	aSyn 5UTR act -134.8
CCCn1c(=N)c(C(=O)NC2CCCC2)cc2c(=O)n3cccc(C)c3nc21	aSyn 5UTR act -67.0
COc1ccc(C(=O)Nc2nccs2)cc1	aSyn 5UTR act -120
Cc1cc2nc(-c3cccnc3SCC(=O)NC(C)C)[nH]c2cc1C	aSyn 5UTR act -122.2
O=C(Nc1ccc(N2CCOCC2)c(Cl)c1)c1ccccc1F	aSyn 5UTR act -172.0
Cn1cnnc1Sc1ccc(/C=C/C(=O)c2ccc(O)cc2)cc1[N+](=O)[O-]	aSyn 5UTR act -111
CCc1ccc(/C=C2\SC(=S)N(CCCC(=O)Nc3ccccn3)C2=O)cc1	none
COc1cc(C2Nc3cc(Cl)c(S(N)(=O)=O)cc3S(=O)(=O)N2)ccc1OCc1ccccc1 (stereo unspecified)	aSyn 5UTR act -147
NC(=S)N/N=C/c1cccc(O)c1O	aSyn 5UTR act -94
O=C(Nc1nnc(-c2ccc(Cl)cc2)o1)C1CCCCC1	aSyn 5UTR act -80.1
O=C(NCCCN1CCCC1=O)C(=O)Nc1cccc(F)c1	aSyn 5UTR act -107
O=C(NC1CCCC1)c1n[nH]c2ccccc12	aSyn 5UTR act -86
O=C(Cc1ccccc1F)Nc1nc(-c2ccc(F)c(F)c2)cs1	aSyn 5UTR act -85.1
COc1ccc(NC(=O)c2sccc2C)cn1	aSyn 5UTR act -115
Cc1cc(C(=O)CSc2nc3ccccc3c(=O)[nH]2)c(C)n1C	aSyn 5UTR act -130
CCOC(=O)C1CCN(C(=O)c2cc3cc4cc(OC)ccc4nc3o2)CC1	aSyn 5UTR act -71
COc1ccc(C(=O)/C=C/c2ccccc2)c(O)c1	aSyn 5UTR act -110.8
CSc1nc(-c2ccccc2)cn1-c1ccc(NC(C)=O)cc1	aSyn 5UTR act -105.6
Cc1ccc(NC(=O)c2cc3ccccc3o2)cc1Cl	aSyn 5UTR act -270
Cc1cc(C)n2nc(C(=O)Nc3nccs3)nc2n1	aSyn 5UTR act -111.5
Cc1cc(C)n(-c2nc(-c3ccccc3)cs2)n1	aSyn 5UTR act -89
Cn1c(NCc2c[nH]c3ccccc23)nc2ccccc21	aSyn 5UTR act -98.0
CC(=O)c1sc(N/N=C\c2ccc(Br)cc2)nc1C	aSyn 5UTR act -79
COc1ccc(C(=O)/C(=C\c2ccco2)N2C=CC=CC2=C(C#N)C#N)cc1	none
Cc1ccc(C(=O)C(C)OC(=O)c2ccccc2[N+](=O)[O-])cc1 (stereo unspecified)	aSyn 5UTR act -158
O=C(c1cccs1)N1CCc2ccccc21	aSyn 5UTR act -156.7
Cc1cccc(NC(=O)C2Cc3ccccc3O/C2=N\O)c1 (stereo unspecified)	aSyn 5UTR act -137.8
CCCCCN1C=CC(=C2C(=O)c3ccccc3C2=O)C=C1	none
Nc1nc(-c2ccc(Br)s2)c(Br)s1	aSyn 5UTR act -76.6
COc1cccc(-c2csc(NC(C)=O)n2)c1	aSyn 5UTR act -181
CCOc1ccc(C(=O)Nc2ccc3c(c2)OCCO3)cc1OC	aSyn 5UTR act -143.6
O/N=C\c1ccc(-c2ccccc2)o1	aSyn 5UTR act -112
CCCOc1ccc(/C=C/C(=O)Nc2ccc([N+](=O)[O-])cc2)cc1	none
CCOC(=O)c1cnc2cc(-c3ccc(Cl)cc3)nn2c1N	aSyn 5UTR act -87.0
CCNC(=S)Nc1cc(-c2ccc(Cl)cc2)[nH]n1	aSyn 5UTR act -86.5
Cc1nc2oc3ccc(F)cc3c(=O)c2cc1C(=O)O	aSyn 5UTR act -75.3
Cc1occc1-c1nnc(SCC(=O)Nc2nc(C(C)(C)C)cs2)o1	aSyn 5UTR act -111
Cc1[nH]n(-c2ccccc2)c(=O)c1/C=N/Nc1nncc(-c2ccccc2)n1	none
CC(=O)c1ccc(NC(=O)Nc2cccc(Cl)c2)cc1	aSyn 5UTR act -82.3
COc1cc(Cl)ccc1OCc1cc(C(=O)N2C[C@H]3CC[C@H]2C3)no1	aSyn 5UTR act -130
O=C(CNC(=O)c1ccccc1C(=O)O)c1ccccc1	aSyn 5UTR act -127
CCOc1ccc(N/C(C)=C/C(=O)c2ccc3c(c2)OCCO3)cc1	aSyn 5UTR act -204
CCOC(=O)c1sc(-c2ccc(C)cc2)c(C#N)c1C	aSyn 5UTR act -64.9
CCOC(=O)COc1cccc2c(=O)n(CC(=O)NCc3ccccc3)ccc12	none
O=C(Nc1ccc(NC(=O)C2CC2)nc1)c1ccco1	aSyn 5UTR act -121
CCc1nnc(NC(=O)c2oc3cc(C)c(C)cc3c2C)s1	aSyn 5UTR act -102.0
CC(=O)Nc1nc2ccccc2n1CCOc1ccccc1Cl	none
CCCc1ccc(OCc2nc(-c3ccc(NC(=O)c4cccs4)cc3)no2)cc1	aSyn 5UTR act -169.1
Cc1ccc(OCc2cc(C(=O)N3CCC(c4ccccc4Cl)C3)no2)cc1C (stereo unspecified)	aSyn 5UTR act -165
Cc1ccc(C(=O)Nc2cccc(C(=O)N3CCOCC3)c2)cc1	aSyn 5UTR act -89
c1ccc(-c2nnc(N3CCOCC3)nc2-c2ccccc2)cc1	aSyn 5UTR act -72.8
O=S(=O)(Nc1cccc(-c2ccc(N3CCCCCC3)nn2)c1)c1ccc(C(F)(F)F)cc1	aSyn 5UTR act -87.7
CC(C)(C)C1=CC=C(C(C)(C)C)C(=O)C1=O	aSyn 5UTR act -72.8
COc1ccc(-c2csc(Nc3ccc(C)cn3)n2)cc1	aSyn 5UTR act -180.3
CC(C)C(=O)Nc1ccc(C(=O)c2ccccc2)cc1	aSyn 5UTR act -88
C=CCc1ccc(OCCn2nnc3ccccc32)c(OC)c1	aSyn 5UTR act -248

Assay outcomes as filed in PubChem.
